# Active and inactive are the calls of the source.
# Target: NADPH oxidase 2 (Homo sapiens) (UniProt P04839)
# Experiment: compounds shifting NOX2 Amplex Red fluorescence – cell-based, HEK293-NOX2, PMA-stimulated, NOX inhibitor project, primary screen (AID 1159); also: test concentration not given here
# Conditions: 45 min, higher = more signal, called active from +8 up or from −8 down
# Sequence of NADPH oxidase 2 (Homo sapiens) (P04839 whole entry, looked up): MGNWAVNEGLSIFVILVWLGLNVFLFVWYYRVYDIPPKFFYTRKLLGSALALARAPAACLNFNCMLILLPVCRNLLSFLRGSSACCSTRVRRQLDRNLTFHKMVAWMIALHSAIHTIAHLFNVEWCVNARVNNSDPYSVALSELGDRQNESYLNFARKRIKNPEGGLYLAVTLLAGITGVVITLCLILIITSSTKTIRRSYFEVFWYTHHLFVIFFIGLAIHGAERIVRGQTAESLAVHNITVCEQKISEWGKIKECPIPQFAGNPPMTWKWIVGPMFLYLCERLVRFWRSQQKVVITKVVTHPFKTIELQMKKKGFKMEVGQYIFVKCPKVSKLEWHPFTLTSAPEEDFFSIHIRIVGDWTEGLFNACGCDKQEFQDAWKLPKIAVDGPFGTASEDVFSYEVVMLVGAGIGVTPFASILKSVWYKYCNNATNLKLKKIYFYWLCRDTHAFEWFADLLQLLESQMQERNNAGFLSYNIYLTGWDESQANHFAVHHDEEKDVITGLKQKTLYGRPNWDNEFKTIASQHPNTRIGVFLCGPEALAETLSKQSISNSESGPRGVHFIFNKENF
row,Structure (SMILES),z-score
1,CC[C@@H]1C=C(C(=O)O)[C@H](c2ccc(Br)cc2)N1S(=O)(=O)c1ccc(C)cc1,0.451 (inactive)
2,O=C1c2ccccc2[C@](Cc2ccccc2I)(C(=O)NCCN2CCOCC2)[C@H](c2ccc(CO)cc2)N1Cc1ccccc1Cl,-0.136 (inactive)
3,COC(=O)[C@@]1(Cc2ccc(OC)cc2)[C@H]2c3cc(C(=O)N4CCCC4)n(CCN4CNCC4=O)c3C[C@H]2CN1C(=O)c1ccccc1,0.468 (inactive)
4,COC(=O)[C@@]1(Cc2ccc(OC)cc2)[C@@H]2C(=CC(=O)[C@H]2CC(=O)C(=O)N2CCCC2)CN1C(=O)c1ccccc1,0.143 (inactive)
5,C=CCNC(=O)[C@@H]1[C@H]2C(=O)O[C@H](c3ccccc3)[C@H](c3ccccc3)N2[C@H](c2ccc(O)cc2)[C@@]12C(=O)N(C(=O)OCCOC)c1ccc(C#CCNC(N)=O)cc12,1.08 (inactive)
6,Cc1ccc(S[C@]2(C(=O)NCCCN(C)C)CC(=O)N(Cc3cc(C(F)(F)F)cc(C(F)(F)F)c3)[C@@H]2c2ccc(CO)cc2)cc1,-0.373 (inactive)
7,COc1ccc([Si](C)(C)[C@H]2[C@H](CCO)O[C@@]3(C(=O)N(Cc4ccc(N(C=O)c5ccccc5)cc4)c4ccccc43)[C@@H]2C)cc1,0.118 (inactive)
8,[N-]=[N+]=Nc1ccccc1[C@H]1OC(c2ccc(OCCCO)cc2)=N[C@@]1(CCS(=O)(=O)c1ccccc1)C(N)=O,0.178 (inactive)
9,NC(=O)NCC#Cc1ccc2c(c1)[C@]1(C(=O)N2)[C@H](c2ccccc2OCCO)N2[C@H](c3ccccc3)[C@H](c3ccccc3)OC(=O)[C@H]2[C@@H]1C(=O)Nc1nc2ccccc2s1,1.95 (inactive)
10,CCCC=C(CCC)[C@@H](NC(=O)c1cccs1)c1ccc(C(F)(F)F)cc1,-4.56 (inactive)
11,CN(C)C(=O)[C@]1(Cc2ccccc2N=[N+]=[N-])N=C(c2ccc(OCCCO)cc2)O[C@@H]1c1ccccc1N=[N+]=[N-],-1.59 (inactive)
12,COC(=O)[C@@]1(Cc2ccc(OC)cc2)[C@H]2c3cc(C(=O)N(C)C)n(Cc4ccccn4)c3C[C@H]2CN1C(=O)c1ccccc1,0.188 (inactive)
13,COC(=O)[C@@]1(Cc2ccc(F)cc2)[C@H]2c3cc(C(=O)N4CCCC4)n(CCCNc4ncc(C(F)(F)F)cc4Cl)c3C[C@H]2CN1C(=O)c1ccccc1,-0.299 (inactive)
14,O=C(CS)NCCCCCCNC(=O)[C@@H]1C[C@@H]2C(=O)NCC(=O)N2[C@@H]1c1cccc(OCCO)c1,1.54 (inactive)
15,CCOC(=O)C[C@H]1[C@H](OC(=O)c2ccccc2-c2ccccc2)[C@@H](NC(=O)CC(C)C)c2cc(OCCCO)ccc2N1C(=O)Cc1ccc(OC)cc1,-0.234 (inactive)
16,COc1ccc([C@H]2OC[C@@H]3C[C@@H](Cc4ccccc4)C(=O)N32)cc1,1.25 (inactive)
17,COc1ccc(CCNC(=O)[C@@]2(C)c3ccccc3C(=O)N(C(C)C)[C@H]2c2ccc(CO)cc2)cc1,-1.12 (inactive)
18,C=CCOC(=O)[C@@H]1[C@H]2C(=O)O[C@H](c3ccccc3)[C@H](c3ccccc3)N2[C@H](c2ccc(OCCOC(=O)[C@@H]3C[C@@H]4C(=O)NCC(=O)N4[C@@H]3c3ccc(O)cc3)cc2)[C@@]12C(=O)Nc1ccc(I)cc12,1.46 (inactive)
19,O=C1C[C@@](C(=O)NCCN2CCOCC2)(c2ccc([N+](=O)[O-])cc2)[C@@H](c2ccc(CO)cc2)N1CC12CC3CC(CC(C3)C1)C2,-4.27 (inactive)
20,COCCOC(=O)N1C(=O)[C@@]2(c3cc(C#CCC(C(=O)OC)C(=O)OC)ccc31)[C@H](C(=O)Nc1nc3ccccc3s1)[C@H]1C(=O)O[C@H](c3ccccc3)[C@H](c3ccccc3)N1[C@@H]2c1ccccc1OCCO,0.652 (inactive)
21,COC(=O)[C@@]1(Cc2ccccc2)[C@H]2c3cc(C(=O)N(C)C)n(Cc4ccsc4Br)c3C[C@H]2CN1C(=O)c1ccccc1,-0.111 (inactive)
22,CC1CC/C=C\[C@H]2OC34C=CCN(C(C)(C)C)C(=O)[C@H]3N(CCO)C(=O)[C@@H]4C2C(=O)O1 (some centres undefined),1.36 (inactive)
23,C=C(CCCC)/C(=C/C[C@@H](OC(C)=O)c1ccc(OCCO)cc1)c1cnc2ccccc2c1,-1.98 (inactive)
24,CC(C)C(O)C1C=CC2C(=O)N(c3ccccc3)C(=O)C2N1Nc1ccc([N+](=O)[O-])cc1 (centres undefined),-0.59 (inactive)
